Data from PubChem BioAssay (Tox21).
Results filed as inconclusive are left out. Calls of active or inactive are those of the source. Unless noted, the call rests on the fitted dose curve.

Assay: qHTS assay to identify small molecule agonists of the NFkB signaling pathway - cell viability counter screen (AID 1159515); further: nearly all actives have a fitted effect of over 55% in size
Details: NFkB-bla ME-180 viability, CellTiter-Glo luminescence, 5 h; series mostly up to 61 µM
Summary of the method: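 Using the same wells as the NFkB reporter read, ME-180 NFkB-bla cells given compounds for 5 hr were assessed for viability via CellTiter-Glo, with luminescence taken after a 30 min room-temperature incubation.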

Row | Structure (SMILES) | outcome
1 | C#CC(C)N(C)C(=O)Nc1ccc(Cl)cc1 (centres undefined) | inactive
2 | CC(C)(C)OC(=O)c1ccc(O)cc1 | inactive
3 | CCN(C)C(=O)Oc1cccc([C@H](C)N(C)C)c1 | inactive
4 | CC(=O)c1ccc2c(c1)Cc1ccccc1-2 | inactive
5 | CCN1CCc2nc(N)oc2CC1 | inactive
6 | COc1nccnc1NS(=O)(=O)c1ccc(N)cc1 | inactive
7 | BrCCCCCBr | inactive
8 | c1ccc2c(c1)ccc1c3ccccc3ccc21 | inactive
9 | CCC(C=O)CC | inactive
10 | CN(CCOc1ccc(NS(C)(=O)=O)cc1)CCc1ccc(NS(C)(=O)=O)cc1 | inactive
11 | O=C1c2ccccc2C(=O)N1CCl | inactive
12 | CN(C)CCOCCO | inactive
13 | CCOC(=O)CC(=O)c1ccccc1 | inactive
14 | O=C(O)c1ccc(Cl)cc1Cl | inactive
15 | CN(C)c1ccc(C=O)cc1 | inactive
16 | CCOc1cc(NC(C)=O)ccc1C(=O)OC | inactive
17 | CC(=C(CCOC(=O)C(C)C)SSC(CCOC(=O)C(C)C)=C(C)N(C=O)Cc1cnc(C)nc1N)N(C=O)Cc1cnc(C)nc1N | inactive
18 | C[C@@H](Oc1ccc(CNC(=O)c2cccnc2Oc2ccc3c(c2)OCO3)c(F)c1)C(=O)O | inactive
19 | O=C(NCCN1CCOCC1)c1ccc(Cl)cc1 | inactive

Row | Structure (SMILES) | outcome
20 | N[C@@H](COP(=O)(O)O)C(=O)O | inactive
21 | COCCOCCOCCOCCO | inactive
22 | CCCCCCCC/C=C\CCCCCCCC(=O)OCCCC | inactive
23 | Cc1ccsc1/C=C/C1=NCCCN1C | inactive
24 | CNC(=O)[C@H]1O[C@@H](n2cnc3c(NCc4cc(Cl)ccc4OCc4cc(C)no4)ncnc32)[C@H](O)[C@@H]1N | inactive
25 | O=C(O)CCSSCCC(=O)O | inactive
26 | COc1ccc(-c2cc(=O)c3c(O)cc(O[C@@H]4O[C@H](CO[C@@H]5O[C@@H](C)[C@H](O)[C@@H](O)[C@H]5O)[C@@H](O)[C@H](O)[C@H]4O)cc3o2)cc1O | inactive
27 | NNc1nnc(NN)c2ccccc12 | inactive
28 | O=C(CS(=O)Cc1ccco1)NC/C=C\COc1cc(CN2CCCCC2)ccn1 (centres undefined) | inactive
29 | COc1cc(N)ccc1C | inactive
30 | COc1ccc(S(=O)(=O)N2c3ccc(Cl)cc3[C@@](O)(c3ccccc3Cl)[C@H]2C(=O)N2CCC[C@@H]2C(N)=O)cc1OC | inactive
31 | Cc1ccc2c(c1)OCC(=O)CO2 | inactive
32 | Cc1nc2n(c(=O)c1CCN1CCC(c3noc4cc(F)ccc34)CC1)CCC[C@H]2O | inactive
33 | CC(CN)CC(C)(C)CCN (centres undefined) | inactive
34 | COC(=O)c1ccccc1C(=O)c1ccc(OCCN2CCCCC2)cc1 | inactive
35 | Nc1nnc(-c2cccc(Cl)c2Cl)c(N)n1 | inactive
36 | O=C1c2ccccc2C(=O)C1c1ccccc1 | inactive
37 | CCCCOC(=O)c1ccccc1 | inactive

Assay: qHTS assay to identify small molecule agonists of the endoplasmic reticulum stress response signaling pathway (AID 1159516; active means well fitted activation curve with a large enough effect in the signal ratio in the repeat runs, not every such curve was filed as active; the % refers to the signal ratio)
Details: ESRE-bla HeLa, ER stress beta-lactamase reporter, 5 h; series mostly up to 61 µM
Summary of the method: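 An ESRE-bla HeLa cell assay: compounds were pin-transferred from DMSO onto overnight-plated cells and left 5 hr at 37 C. Substrate was then loaded for 2 hr at room temperature before reading fluorescence at 460 nm and 530 nm.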

Row | Structure (SMILES) | outcome
38 | C#CC(C)N(C)C(=O)Nc1ccc(Cl)cc1 (centres undefined) | inactive
39 | CC(C)(C)OC(=O)c1ccc(O)cc1 | inactive
40 | CCN(C)C(=O)Oc1cccc([C@H](C)N(C)C)c1 | inactive
41 | CC(=O)c1ccc2c(c1)Cc1ccccc1-2 | inactive
42 | CCN1CCc2nc(N)oc2CC1 | inactive
43 | COc1nccnc1NS(=O)(=O)c1ccc(N)cc1 | inactive
44 | BrCCCCCBr | inactive
45 | c1ccc2c(c1)ccc1c3ccccc3ccc21 | inactive
46 | CCC(C=O)CC | inactive
47 | CN(CCOc1ccc(NS(C)(=O)=O)cc1)CCc1ccc(NS(C)(=O)=O)cc1 | inactive
48 | O=C1c2ccccc2C(=O)N1CCl | inactive
49 | CN(C)CCOCCO | inactive
50 | CCOC(=O)CC(=O)c1ccccc1 | inactive
51 | O=C(O)c1ccc(Cl)cc1Cl | inactive
52 | CN(C)c1ccc(C=O)cc1 | inactive
53 | CCOc1cc(NC(C)=O)ccc1C(=O)OC | inactive
54 | CC(=C(CCOC(=O)C(C)C)SSC(CCOC(=O)C(C)C)=C(C)N(C=O)Cc1cnc(C)nc1N)N(C=O)Cc1cnc(C)nc1N | inactive
55 | C[C@@H](Oc1ccc(CNC(=O)c2cccnc2Oc2ccc3c(c2)OCO3)c(F)c1)C(=O)O | inactive
56 | O=C(NCCN1CCOCC1)c1ccc(Cl)cc1 | inactive

Row | Structure (SMILES) | outcome
57 | N[C@@H](COP(=O)(O)O)C(=O)O | inactive
58 | COCCOCCOCCOCCO | inactive
59 | CCCCCCCC/C=C\CCCCCCCC(=O)OCCCC | inactive
60 | Cc1ccsc1/C=C/C1=NCCCN1C | inactive
61 | CNC(=O)[C@H]1O[C@@H](n2cnc3c(NCc4cc(Cl)ccc4OCc4cc(C)no4)ncnc32)[C@H](O)[C@@H]1N | inactive
62 | O=C(O)CCSSCCC(=O)O | inactive
63 | COc1ccc(-c2cc(=O)c3c(O)cc(O[C@@H]4O[C@H](CO[C@@H]5O[C@@H](C)[C@H](O)[C@@H](O)[C@H]5O)[C@@H](O)[C@H](O)[C@H]4O)cc3o2)cc1O | inactive
64 | NNc1nnc(NN)c2ccccc12 | inactive
65 | O=C(CS(=O)Cc1ccco1)NC/C=C\COc1cc(CN2CCCCC2)ccn1 (centres undefined) | inactive
66 | COc1cc(N)ccc1C | inactive
67 | COc1ccc(S(=O)(=O)N2c3ccc(Cl)cc3[C@@](O)(c3ccccc3Cl)[C@H]2C(=O)N2CCC[C@@H]2C(N)=O)cc1OC | inactive
68 | Cc1ccc2c(c1)OCC(=O)CO2 | inactive
69 | Cc1nc2n(c(=O)c1CCN1CCC(c3noc4cc(F)ccc34)CC1)CCC[C@H]2O | inactive
70 | CC(CN)CC(C)(C)CCN (centres undefined) | inactive
71 | COC(=O)c1ccccc1C(=O)c1ccc(OCCN2CCCCC2)cc1 | inactive
72 | Nc1nnc(-c2cccc(Cl)c2Cl)c(N)n1 | inactive
73 | O=C1c2ccccc2C(=O)C1c1ccccc1 | inactive
74 | CCCCOC(=O)c1ccccc1 | inactive
